Giardia FBPA inh: inhibitors of Giardia lamblia fructose-1,6-bisphosphate aldolase | A8B2U2 | purified Giardia FBPA | Potency, µM (top dose mostly 59.6 µM), for the others: at the highest dose activity, negative = inhibition, usual class: inhibitors | actives 0.71% (n = 290,000) | AID 2451; further: potency means the concentration at half of the fitted maximal effect; on the % scale 0 is the no-effect control and ±100 the full control effect; nearly all actives have a fitted effect of over 55% in size
Target sequence (A8B2U2 whole entry, looked up): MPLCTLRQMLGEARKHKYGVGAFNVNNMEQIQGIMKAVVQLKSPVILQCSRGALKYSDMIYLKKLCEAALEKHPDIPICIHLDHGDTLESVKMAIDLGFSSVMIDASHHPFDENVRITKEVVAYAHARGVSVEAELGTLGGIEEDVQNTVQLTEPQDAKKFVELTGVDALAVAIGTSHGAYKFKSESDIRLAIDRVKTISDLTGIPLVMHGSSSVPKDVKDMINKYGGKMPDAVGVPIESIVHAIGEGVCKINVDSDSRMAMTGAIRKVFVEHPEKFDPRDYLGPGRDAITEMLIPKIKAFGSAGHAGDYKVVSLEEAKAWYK
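Giardia FBPA (40 nM reagent) was preincubated 10 min at RT with compound (up to 57.5 uM final), then substrate plus GAPDH/TPI/NAD/arsenate coupling system with diaphorase/resazurin was added; resorufin fluorescence (525/598 nm) was read after 20 min.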
Tb PYK inh: blocks Trypanosoma brucei pyruvate kinase; TbPYK enzyme, Kinase-Glo Plus ATP luminescence, 45 min; AID 624173; Potency, µM (top dose mostly 76.8 µM), for the others: top-dose activity, negative = inhibition, usual class: inhibitors; actives 0.12% (n = 410,000); Q57TT1; further: potency means the concentration at half of the fitted maximal effect; on the % scale 0 is the no-effect control and ±100 the full control effect; nearly all actives have a fitted effect of over 50% in size
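T. brucei PYK with substrate was exposed to pin-transferred compounds across a concentration series, then started with 130 uM ADP (final). After 45 min at room temperature, Kinase-Glo Plus luminescence was read, normalized and curve-fitted.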
Sm TGR block: inhibitors of Schistosoma mansoni thioredoxin glutathione reductase; Potency, µM (series often up to 114 µM), for the others: at the top dose activity change, negative = inhibition, usual class: inhibitors; Q962Y6; actives 3% (n = 360,000); AID 485364; purified TGR, DTNB reduction, TNB absorbance 405 nm; further: potency means the concentration at half of the fitted maximal effect; on the % scale 0 is the no-effect control and ±100 the full control effect; nearly all actives have a fitted effect of over 60% in size
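First, TGR (20 nM dispensed) and NADPH were mixed with compound. Second, a 15 min room-temperature incubation followed. Third, further NADPH and then DTNB were added to start the reaction. Finally, TNB absorbance was monitored kinetically.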
LmPK inhibitor: inhibitors of Leishmania mexicana pyruvate kinase. Q27686. purified LmPK, Kinase-Glo ATP luminescence, 1 h. actives 0.37% (n = 290,000). Potency, µM (doses to about 57.5 µM), for inactives: top-dose activity change, negative = inhibition, hits mostly inhibitors; further: potency means the concentration at half of the fitted maximal effect; on the % scale 0 is the no-effect control and ±100 the full control effect
Target sequence (Q27686 whole entry, looked up): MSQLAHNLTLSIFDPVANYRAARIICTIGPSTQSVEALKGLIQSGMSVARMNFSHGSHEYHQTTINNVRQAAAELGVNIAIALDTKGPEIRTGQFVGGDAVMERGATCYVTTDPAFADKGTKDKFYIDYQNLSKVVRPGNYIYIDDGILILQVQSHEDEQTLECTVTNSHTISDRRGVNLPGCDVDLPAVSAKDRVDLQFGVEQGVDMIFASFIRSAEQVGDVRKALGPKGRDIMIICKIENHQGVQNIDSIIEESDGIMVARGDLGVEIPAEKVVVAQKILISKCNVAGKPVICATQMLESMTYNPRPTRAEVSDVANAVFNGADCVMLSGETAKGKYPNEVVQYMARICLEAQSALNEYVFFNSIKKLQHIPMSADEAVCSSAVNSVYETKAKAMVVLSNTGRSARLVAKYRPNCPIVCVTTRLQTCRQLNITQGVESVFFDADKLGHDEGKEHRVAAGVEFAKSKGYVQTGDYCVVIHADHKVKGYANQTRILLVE
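Purified LmPK (0.1 nM) converted ADP (0.1 mM) to ATP with PEP (0.5 mM) in imidazole buffer pH 7.2 with KCl and MgCl2, 1 h at room temperature. ATP was read by Kinase-Glo luminescence; data normalized to uninhibited and no-enzyme controls.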
Cycloheximide cs: counter-screen hit for Shiga toxin inhibitors, cycloheximide. cell reporter, cycloheximide protein synthesis inhibition counterscreen. max response, %. actives 12% (n = 300,000). AID 2314; in the data active means max response mostly above about 13%, no sharp cut-off; inactive means mostly below about 14%; further: read at 38.3 µM for the half of the compounds with a filed dose; 0% is about no effect
Shiga inhibitor: Shiga toxin inhibition; inhibition, % at 38.7 µM; Vero cells, Shiga toxin protein synthesis inhibition reporter; actives 9.2% (n = 290,000); in the data active means inhibition mostly above about 28%, no sharp cut-off; inactive means mostly below about 43%; further: 0% is about no effect
Starred values were filed as active, the others as inactive; ? = inconclusive; . = no result given; [ ] = another dose, or the depositor's remark. The full list was thinned out, with hits kept by preference. Unless noted, the call rests on the fitted dose curve; in most records, active means well fitted curve in the direction sought with a large enough effect; inconclusive means small, poorly fitted or top-dose-only effect, or another doubt; inactive means no such curve, though single readings can be large; an effect the other way counts as inactive or inconclusive.

SMILES | Giardia FBPA inh | Tb PYK inh | Sm TGR block | LmPK inhibitor | Cycloheximide cs | Shiga inhibitor
O=C(OCc1ccccc1)c1cccnc1Cl | 0.3% | 1.2% | 0.6% | -5.2% | 10.1 | 18.9
Cc1ccc2nc(NC(=O)CCCc3nc4ccccc4s3)sc2c1 | -4.2% | -13.8% | -31.3% | 7.5% | 41.8* | 116.7
CCOC(=O)c1ccc(Nc2c(-c3ccc(O)c(OC)c3)nc3nc[nH]n23)cc1 | . | -14.8% | 31.6µM* | . | . | .
Cc1ccnc(NC(=O)Cc2ccc(-c3ccccc3)cc2)c1 | -4.4% | 0.0% | 28.4% | -3.6% | 72.2* | 79.6*
CCCC1NC(=O)c2cc3ccccc3cc2-n2c1nc1ccc(C)cc1c2=O (stereo not given) | . | 3.0% | . | . | . | .
CCc1nnc(NC(=O)c2nc(S(=O)(=O)Cc3cccc(C)c3)ncc2Cl)s1 | ? | -10.1% | 15.8µM* | -1.6% | 58.2* | 74.5*
C=CCNC(=S)Nc1ccc2nc(C)c(C)nc2c1 | ? | -20.5% | 39.8µM* | -2.9% | 27.2* | 61.4
COc1ccc(C(CNC(=O)c2ccc(OCc3csc(C)n3)cc2)N2CCCC2)cc1 (stereo not given) | . | -0.2% | . | . | . | .
CCOc1ncccc1C(=O)OCC(=O)c1ccc(OC)c(OC)c1 | 2.8% | -7.3% | -13.0% | 1.4% | 14.0 | -1.2
Cc1ccc(C(=O)NCC(=O)N2CCN(c3ncccn3)CC2)s1 | -0.7% | 9.9% | -9.5% | 1.5% | 12.2 | 47.0
Cc1ccccc1C(=O)Nc1cccc(NC(=O)c2ccccc2[N+](=O)[O-])c1 | -0.1% | -9.6% | 6.8% | 3.9% | -2.0 | -4.1
C#CCN1C=CC(=O)[C@@H](OC(=O)Nc2ccc(C)cc2)[C@H]1c1ccccc1Br | . | -10.9% | . | . | . | .
CNC(=O)NC(=O)Cn1cnc2sc(-c3ccccc3)cc2c1=O | 5.7% | 0.5% | -4.6% | 2.4% | -2.5 | 21.8
Cc1ccc(CN(C(=O)Nc2cccc(Cl)c2)c2ccccn2)cc1 | . | -1.4% | 0.1% | . | . | .
CCOC(=O)c1cnc2ccc(OCC)cc2c1NCCCN1CCOCC1 | 12.9% | ? | ? | 3.3% | 17.6* | 14.7
COC(=O)c1ccc(NC(=O)c2cccc(N3C(=O)CCC3=O)c2)cc1 | . | -2.2% | 0.6% | . | . | .
Cc1ccc(NC(=O)CCCc2ccccc2)nc1 | 2.3% | -5.2% | 0.5% | 0.8% | 43.7* | 88.9*
O=C(CSc1nccn1Cc1ccco1)Nc1ccccc1F | -14.5% | -9.1% | 7.6% | -7.2% | 29.9* | 18.3
CCOC(=O)c1ccc(NS(=O)(=O)c2ccc3c(c2)OCCO3)cc1 | . | -4.4% | 1.6% | . | . | .
CCOc1ccc(C(=O)/C=C/Nc2ccc(S(=O)(=O)N=C(N)N)cc2)cc1 | 5.9% | 0.7% | -6.4% | 3.3% | 22.9* | 62.1*
COc1ccc(NC(=O)C/C(C)=N/NC(=O)c2ccco2)c([N+](=O)[O-])c1 | -7.2% | 6.5% | -6.7% | -0.9% | 19.1* | 92.5*
COc1ccc(/C=N/OC(=O)Nc2ccc(Cl)cc2)c(OC)c1 | -3.2% | -0.1% | -6.5% | 5.1% | 25.5* | 21.9
CCc1cccc(NC(=O)c2cnn(-c3ccccc3)c2C)c1 | -17.7% | -9.6% | -0.1% | -16.1% | 44.9* | 136.5*
Cc1ccc(C)c(NC(=O)C2COc3ccccc3O2)c1 (stereo not given) | 8.2% | -17.3% | 8.6% | -6.3% | 13.7* | 11.4
O=C(Nc1cccnc1)c1cccnc1Cl | -1.0% | 1.3% | -8.3% | -3.6% | 9.3 | 17.6
SMILES | Giardia FBPA inh | Tb PYK inh | Sm TGR block | LmPK inhibitor | Cycloheximide cs | Shiga inhibitor
O=C(CSc1cccc[n+]1[O-])Nc1cc([N+](=O)[O-])ccc1Cl | -1.0% | 6.8% | 0.0% | 0.3% | -2.6 | -7.2
Cc1cccc(N2C(=O)N3[C@H](c4ccc(Cl)cc4)[C@@H]4C(=O)N(C5CCCCC5)C(=O)[C@@H]4[C@]3(Cc3ccc(Cl)cc3)C2=O)c1 | -0.7% | 0.6% | 12.5% | -1.9% | -2.5 | -11.3
CCOC(=O)C(=NO)C1=CSC2=NNC(C)(C)N12 | . | 3.0% | . | . | . | .
C[C@]12CC[C@@H]3c4ccc(OC(=O)N(CCCl)CCCl)cc4CC[C@@H]3[C@H]1CC[C@@H]2OP(=O)(O)O | . | 3.0% | . | . | . | .
CC(=O)c1cccc(NC(=O)NCc2ccccn2)c1 | -2.5% | 0.4% | -7.6% | -1.7% | 30.8* | 49.8*
CCOC(=O)CN1C(=O)S/C(=C/c2ccc(O)c([N+](=O)[O-])c2)C1=O | 3.6% | 7.1% | -3.2% | -0.5% | -1.8 | 11.6
COc1ccc(C(=O)C(Cc2ccccc2)N(C)C)cc1 (stereo not given) | 17.7% | -3.0% | -19.8% | 1.9% | 30.6* | 42.4*
COc1ccc(C2=Nn3c(nnc3-c3ccc(OC)cc3OC)SC2)c(OC)c1 | 0.7% | . | . | . | -3.7 | -8.7
Cc1ccc2nc(-c3ccc(SCC(=O)Nc4nnc(C)s4)nc3)[nH]c2c1 | 0.4% | -1.9% | -3.3% | -5.6% | 69.5* | 51.3*
Nc1ccccc1-c1nnc(-c2ccccc2N)n1N | -0.1% | -0.1% | 19.2% | -4.2% | 37.8* | 57.4*
O=C(Nc1ccccc1)C1=C[C@H](c2ccccc2)C[C@H](OCCCCO)O1 | . | -3.8% | . | . | . | .
Cc1ccc(NC(=O)Nc2cnc3ccccc3c2)cc1 | 2.5% | -0.4% | 24.0% | 2.0% | 30.5* | 45.0*
Cc1ccc(C(=O)NCC(=O)N2CCCCCC2)cc1 | 3.6% | -9.9% | -2.0% | 3.2% | 50.5* | 45.9*
COC(=O)N1C(=O)[C@](c2ccccc2)(C2CCCCC2)N1C(=O)OC | 2.4% | -6.8% | 5.01µM* | 0.1% | 16.1 | 12.2
O=C(CCCCl)NC(=S)Nc1ccc(N2CCOCC2)cc1 | 0.1% | -11.7% | ? | 1.5% | 33.8* | 95.9*
COc1cccc(CSc2nnc(-c3ccc(F)cc3)o2)c1 | -0.7% | 2.0% | 6.5% | 1.0% | 17.9* | 22.6
OC[C@@H]1CN(Cc2ccccc2)C[C@H](n2ccc3c(N4CCCC4)ncnc32)O1 | . | -7.0% | . | . | . | .
CC(=O)/C=C(\C)N=Nc1c(O)[nH]c2ccccc12 | -9.8% | 1.0% | 5.8% | -1.6% | 32.3* | 56.3*
C=CCn1c(CCSCc2ccc(OC)c(C)c2)n[nH]c1=S | -6.7% | 7.94µM* | -4.3% | 3.7% | -1.7 | -5.4
FC(F)Sc1ccc(NC(=S)NC2CCC(NC(=S)Nc3ccc(SC(F)F)cc3)CC2)cc1 (stereo not given) | -0.9% | -0.9% | -5.0% | 2.0% | 10.0 | -3.4
CN(CC(=O)Nc1ccc(Cl)c(S(=O)(=O)N(C)C)c1)Cc1ccccc1 | ? | 0.0% | -14.1% | -3.0% | 39.6* | 73.5*
CCc1nnc(NC(=O)c2nc(S(=O)(=O)Cc3ccccc3)ncc2Cl)s1 | . | -8.4% | 31.6µM* | -8.9% | 74.8* | 113.7*
CCc1ccc(OCCCC(=O)Nc2ccc(S(=O)(=O)Nc3cc(C)nc(C)n3)cc2)cc1 | -12.2% | -0.3% | -22.4% | 6.5% | 8.0 | 15.6
CCCc1cc(C(=O)Nc2cc(OC)ccc2OC)cs1 | -10.0% | 0.3% | -21.1% | -5.2% | 17.8* | 30.3*
Cc1nc(-c2ccccc2)sc1C1(C)CC(c2cccc(F)c2)=NO1 (stereo not given) | . | 0.7% | . | . | . | .
COc1cccc(/C(O)=C2/C(=O)C(=O)N(c3cc(C)on3)C2c2cccs2)c1 (stereo not given) | 0.6% | 4.2% | ? | 1.7% | -1.0 | 52.7

Assay outcomes deposited in PubChem by National Center for Advancing Translational Sciences (NCATS).
